# Several values for one entry are separate records, joined by “and”; a condition that tells them apart may be missing. Equal values may be shown once. Results filed as inconclusive are left out. Entries that show only a call come without a potency. Where a structure was tested more than once in an assay, its records may differ in their call. Activity calls are given as the source filed them. Unless noted, calls follow the shape of the full dose curve.
# Key:
# [1] = Cytotoxicity counterscreen for inhibitors of SARS-CoV-2 cell entry (AID 1645845); also: nearly all actives have a fitted effect of over 50% in size
# Method in brief: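 48 h compound treatment (after 1 h preincubation), HEK293-ACE2 cells, 37 C/5% CO2; ATP luminescence endpoint; normalized to cell wells and media blanks.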
# [2] = Primary qHTS for inhibitors of nuclear receptor binding SET domain protein 2 (NSD2) in an isogenic RCH-ACV NSD2 p.E1099K mutant (9B) (AID 1645876; active = well fitted curve in the direction sought with a large enough effect; an effect the other way counts as inactive or inconclusive; also: nearly all actives have a fitted effect of over 70% in size; also: potency is read from the fitted curve at half-maximal effect)
# [3] = Primary qHTS for inhibitors of nuclear receptor binding SET domain protein 2 (NSD2) in an RCH-ACV wild type WT cells (2C) (AID 1645877; active = well fitted curve in the direction sought with a large enough effect; an effect the other way counts as inactive or inconclusive; also: nearly all actives have a fitted effect of over 70% in size; also: potency is read from the fitted curve at half-maximal effect)
# [4] = Primary qHTS to identify inhibitors of SARS-CoV-2 cell entry (AID 1645846); settings: activity change, negative = inhibition: at 57.1 µM (top of the series) unless noted; also: nearly all actives have a fitted effect of over 45% in size; also: potency is read from the fitted curve at half-maximal effect
# Method in brief: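 HEK293 cells stably expressing human ACE2, pre-treated 1 h with compound, then infected with MLV particles pseudotyped with Wuhan-Hu-1 spike (C-terminal 19-aa truncation). Luciferase luminescence after 48 h at 37 °C, normalised to spike PP and bald PP.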
# [5] = biological target: Papain (Carica papaya) (UniProt P00784); experiment: Primary qHTS assay for inhibitors of the protease papain (AID 1645873; active = well fitted curve in the direction sought with a large enough effect; an effect the other way counts as inactive or inconclusive;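 also: papain turnover of Z-FR-AMC read as the AMC fluorescence gain over 10 min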)
# [6] = VSVG counterscreen qHTS to identify inhibitors of SARS-CoV-2 cell entry (AID 1645847); also: potency is read from the fitted curve at half-maximal effect; nearly all actives have a fitted effect of over 65% in size
# Method in brief: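 HEK293-ACE2 cells (Expi293F, human ACE2) pretreated 1 h with compound, then infected with MLV-based VSV-G pseudotyped particles for 48 h at 37 C; luciferase luminescence normalized to VSV-G PP and bald PP wells.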
# Papain (Carica papaya), sequence (P00784 whole entry, looked up): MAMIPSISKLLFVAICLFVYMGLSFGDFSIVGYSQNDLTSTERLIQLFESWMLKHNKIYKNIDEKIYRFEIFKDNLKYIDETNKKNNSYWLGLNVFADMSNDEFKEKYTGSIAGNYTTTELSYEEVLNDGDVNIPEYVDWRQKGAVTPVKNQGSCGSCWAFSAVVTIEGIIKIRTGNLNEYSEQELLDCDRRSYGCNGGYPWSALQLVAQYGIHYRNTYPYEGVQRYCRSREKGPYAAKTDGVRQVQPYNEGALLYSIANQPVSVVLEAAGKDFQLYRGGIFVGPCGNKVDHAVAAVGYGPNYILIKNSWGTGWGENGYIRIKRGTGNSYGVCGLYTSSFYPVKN
structure (smiles),measurement,setting,value
C[C@]12CC[C@@H]3[C@@H](CCC4=CC(=O)CC[C@@H]43)[C@@H]1CC[C@@H]2OC(=O)CCc1ccccc1,Potency,[1],inactive
same,Potency,[2],inactive
same,Potency,[3],inactive
C[C@@H](Oc1cc(-n2cnc3ccc(CN4CCN(C)CC4)cc32)sc1C(N)=O)c1ccccc1C(F)(F)F,"activity change, negative = inhibition",[4],-97%
CC(C)(C)c1cc(C=C(C#N)C#N)cc(Br)c1O,Potency,[1],inactive
same,Potency,[4],inactive
same,Potency,[2],inactive
same,Potency,[3],16.4 µM (active) and inactive
Clc1ccccc1C(c1ccccc1)(c1ccccc1)n1cccn1,Potency,[1],inactive
same,Potency,[2],inactive
same,Potency,[3],inactive
CC(C)NC(C)Cc1ccc(I)cc1 (stereo unspecified),Potency,[1],inactive
same,Potency,[5],inactive
O=c1cccc2n1CC1CNC[C@H]2C1,Potency,[1],inactive
same,"activity change, negative = inhibition",[4],-15.2%
same,Potency,[2],inactive
same,Potency,[3],inactive
CN(C)CCCN=c1c2ccccc2n(C)c2[nH]c(=O)n(C)c(=O)c12,Potency,[4],31.6 µM (active)
CC(=O)N[C@@H](CCC(N)=O)C(=O)O,"activity change, negative = inhibition",[4],-25.1%
CCCC[N+]1(C)[C@H]2CC(OC(=O)[C@H](CO)c3ccccc3)C[C@H]1[C@H]1O[C@H]12 (stereo partly specified),Potency,[1],inactive
same,"activity change, negative = inhibition",[4],-13.1%
same,Potency,[2],inactive
same,Potency,[3],inactive
Nc1ccccc1NC(=O)c1ccc(CNc2nccc(-c3cccnc3)n2)cc1,Potency,[4],inactive
CN1[C@H]2CC(O)C[C@H]1[C@H]1O[C@H]12 (stereo partly specified),Potency,[1],inactive
same,"activity change, negative = inhibition",[4],0.905%
same,Potency,[2],inactive
same,Potency,[3],inactive
CCCN1CCO[C@@H]2c3cc(O)ccc3OC[C@H]21,Potency,[1],inactive
same,Potency,[4],inactive
same,Potency,[5],inactive
same,Potency,[2],inactive
same,Potency,[3],inactive
CCN1C[C@]2(OC(=O)c3ccccc3NC(C)=O)CC[C@H](OC)[C@@]34[C@H]5CC6[C@@H](OC)C[C@](O)(C(C[C@@H]23)[C@@H]14)[C@@]5(O)[C@@H]6OC,Potency,[1],inactive
same,"activity change, negative = inhibition",[4],1.38%
same,Potency,[2],inactive
same,Potency,[3],inactive
CC(=O)c1c(C)c2cnc(Nc3ccc(N4CCNCC4)cn3)nc2n(C2CCCC2)c1=O,Potency,[1],inactive
same,Potency,[6],6.81 µM (active)
CC(C)c1ccccc1Cc1cc(C(=O)Nc2ccc(S(=O)(=O)c3ccccc3C(C)(C)C)cc2)c(O)c(O)c1O,Potency,[4],inactive
O=S(=O)(CC1CS1)c1ccc(Oc2ccccc2)cc1 (stereo unspecified),Potency,[1],inactive
same,Potency,[4],inactive
same,Potency,[2],8.33 µM (active)
same,Potency,[3],5.25 µM (active)
O=C(Nc1ccc(F)c(C(F)(F)F)c1)Nc1nnc(-c2ccncc2)s1,"activity change, negative = inhibition",[4],-21.1%
O=C(c1cc(Cc2n[nH]c(=O)c3ccccc23)ccc1F)N1CCN(C(=O)C2CC2)CC1,Potency,[1],inactive
same,Potency,[6],21.5 µM (active)
O=c1[nH]c(-c2ccc(C(F)(F)F)cc2)nc2c1CSCC2,Potency,[1],inactive
same,Potency,[6],1.92 µM (active)
COC(=O)[C@@H](N)CCCN=C(N)N[N+](=O)[O-],Potency,[1],inactive
same,"activity change, negative = inhibition",[4],-1.1%
same,Potency,[2],inactive
same,Potency,[3],inactive
O=C(Nc1cccc(Cl)c1)Nc1ncc(CCNc2ncnc3ccsc23)s1,Potency,[4],3.16 µM (active)
O=S(=O)(F)Cc1ccccc1,Potency,[1],inactive
same,"activity change, negative = inhibition",[4],-1.91%
same,Potency,[2],inactive
same,Potency,[3],inactive
O=c1[nH]c2ccccc2n1C1CCN(Cc2ccc(-c3[nH]c4cc5ncnc5cc4nc3-c3ccccc3)cc2)CC1,Potency,[1],inactive
same,Potency,[2],2.95 µM (active)
same,Potency,[3],5.25 µM (active)
C#CC1(O)CCC2C3CCC4=CC(=O)CCC4(C)C3CCC21C (stereo unspecified),Potency,[1],inactive
same,"activity change, negative = inhibition",[4],-0.771%
same,Potency,[2],inactive
same,Potency,[3],inactive
O=c1cc(N2CCOCC2)oc2c(-c3cccc4c3sc3ccccc34)cccc12,Potency,[4],7.94 µM (active)
CCNC(=O)C[C@@H]1N=C(c2ccc(Cl)cc2)c2cc(OC)ccc2-n2c(C)nnc21,Potency,[1],inactive
same,Potency,[2],459 nM (active) and 590 nM (active)
same,Potency,[3],459 nM (active) and 833 nM (active)
COC1=C[C@@H]2[C@@H]3Cc4ccc(OC)c(O)c4[C@]2(CCN3C)CC1=O,Potency,[1],inactive
same,"activity change, negative = inhibition",[4],-15.7%
same,Potency,[2],inactive
same,Potency,[3],inactive
COc1ncc(-c2ccc3nccc(-c4ccnnc4)c3c2)cc1NS(=O)(=O)c1ccc(F)cc1F,Potency,[4],2.51 µM (active)
C[C@](O)(COc1ccc(C#N)cc1)C(=O)Nc1ccc(C#N)c(C(F)(F)F)c1,Potency,[1],inactive
same,"activity change, negative = inhibition",[4],-12.9%
same,Potency,[2],20.9 µM (active)
same,Potency,[3],20.9 µM (active)
CN1CCN(c2ccc([N+](=O)[O-])c3no[n+]([O-])c23)CC1,Potency,[1],inactive
same,"activity change, negative = inhibition",[4],-23.8%
same,Potency,[3],20.9 µM (active)
CN(C)NC(=O)CCC(=O)O,Potency,[1],inactive
same,"activity change, negative = inhibition",[4],-24.7%
same,Potency,[2],inactive
same,Potency,[3],inactive
CC(C)(C)c1cnc(CSc2cnc(NC(=O)C3CCNCC3)s2)o1,Potency,[1],inactive
same,Potency,[6],1.92 µM (active)
CC(C)OC(=O)C1=CN(C(=O)c2ccc(F)c(F)c2)CC(C)(C)c2c1[nH]c1ccccc21,"activity change, negative = inhibition",[4],-3.59%
Cc1ccc(C(=O)Nc2cccc(C(F)(F)F)c2)cc1-c1ccc2nc(NCCN3CCOCC3)ncc2c1,Potency,[4],31.6 µM (active)
c1ccc2c(CN3CCNCC3)cccc2c1,Potency,[1],inactive
same,"activity change, negative = inhibition",[4],-23.2%
same,Potency,[2],inactive
same,Potency,[3],inactive
C[C@]12CC[C@H]3[C@@H](CCC4=CC(=O)CC[C@@]43C)[C@H]1CC[C@H]2OC(=O)CCC1CCCC1,Potency,[1],inactive
same,"activity change, negative = inhibition",[4],-3.52%
same,Potency,[2],inactive
same,Potency,[3],inactive
CN1CC[C@@H](c2c(O)cc(O)c3c(=O)cc(-c4ccccc4Cl)oc23)[C@@H](O)C1,Potency,[6],1.36 µM (active)
COc1cc2nccc(Oc3ccc(NC(=O)C4(C(=O)Nc5ccc(F)cc5)CC4)cc3)c2cc1OC,Potency,[6],8.57 µM (active)
CCCN1CCC[C@H](c2cccc(O)c2)C1,Potency,[5],inactive
CC[C@@H]1C(=O)N(C)c2cnc(Nc3ccc(C(=O)NC4CCN(C)CC4)cc3OC)nc2N1C1CCCC1,"activity change, negative = inhibition",[4],-96.8%

# From PubChem BioAssay (NCATS)
